# Assay results taken from PubChem BioAssay (NCI).
# Compounds without any hit were thinned out: in the full panel of roughly 83,000, 20% have a hit.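 Results are percent growth after 48 hours of single-concentration exposure. 100 means growth as in untreated cells, lower positive values show inhibition; negative values down to -100 show cell death.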 A number with no mark means an inactive call. Active and inactive are the calls of the source. The calls were made as follows: active = growth percent below 10; inactive = the rest.
# What was measured:
# Assay in all cases: NCI-60 one-dose screen, 48 h (100 = growth as untreated, 0 = no growth, -100 = all killed)
# NCI-H226 lung = details: 10 µM unless noted
# NCI-H322M lung = details: 10 µM unless noted
# HOP-62 NSCLC = details: 10 µM unless noted
# NCI-H460 lung = details: 10 µM unless noted
# HOP-92 NSCLC = details: 10 µM
# NCI-H522 lung = details: 10 µM unless noted
# A549/ATCC NSCLC = details: 10 µM unless noted
# 786-0 renal = details: 10 µM unless noted
# COLO 205 colon = details: 10 µM unless noted
# DU-145 prostate = details: 10 µM unless noted
# K-562 leukemia = details: 10 µM unless noted
# MALME-3M melanoma = details: 10 µM unless noted
# MDA-MB-231 breast = details: 10 µM unless noted
# RXF 393 renal = details: 10 µM unless noted
# SF-268 CNS = details: 10 µM unless noted
# SF-295 CNS = details: 10 µM unless noted
# SF-539 CNS = details: 10 µM unless noted
# UACC-257 melanoma = details: 10 µM unless noted
# M14 melanoma = details: 10 µM unless noted
# NCI-H23 lung = details: 10 µM unless noted
Compound,growth (NCI-H226 lung) [%],growth (NCI-H322M lung) [%],growth (HOP-62 NSCLC) [%],growth (NCI-H460 lung) [%],growth (HOP-92 NSCLC),growth (NCI-H522 lung) [%],growth (A549/ATCC NSCLC) [%],growth (786-0 renal) [%],growth (COLO 205 colon) [%],growth (DU-145 prostate) [%],growth (K-562 leukemia) [%],growth (MALME-3M melanoma) [%],growth (MDA-MB-231 breast) [%],growth (RXF 393 renal),growth (SF-268 CNS) [%],growth (SF-295 CNS) [%],growth (SF-539 CNS) [%],growth (UACC-257 melanoma) [%],growth (M14 melanoma) [%],growth (NCI-H23 lung) [%]
O=C(CSc1nc2ccccc2c(=O)n1-c1ccccc1)Nc1ccc(-c2nc3ccc([N+](=O)[O-])cc3[nH]2)cc1,82,97.8,99.1,63.5,99.1%,75.2,93.4,95.2,110,84.2,42.7,71.1,76.8,64.5%,76.2,103,78.2,95.8,93.3,–
Cc1cc(-c2ccc(Cl)cc2)n(Cc2nnc(SCC(=O)Nc3ccc(S(N)(=O)=O)cc3)n2C2CCCCC2)n1,–,–,114,105,–,99.8,98.4,108,116,117,104,87,106,110%,113,98,103,101,99.8,99.4
Cc1cc(C)c(N2C(=O)CC(Nc3ccc(Cl)cc3Cl)C2=O)c(C)c1 (centres undefined),–,–,104,–,–,93.6,104,102,124,110,102,96.7,102,121%,106,105,96.8,103,103,104
C=CCOc1cccc(/C=C2\SC(=S)N(C3CC(=O)N(c4ccc(Br)cc4)C3=O)C2=O)c1 (centres undefined),101,102,100,104,107%,101,105,104,126,109,88.1,100,96.3,132%,103,97.8,101,108,106,–
Cc1cc(C(NC(=O)CCCCCNc2cccc3c2C(=O)N(C2CCC(=O)NC2=O)C3=O)c2ccc3c(c2)OC(F)(F)O3)c(O)c2ncccc12 (centres undefined),72.8,71.1,51.1,14.7,4.13% (active),72.1,66.7,79.2,111,51.9,30.2,84.5,55.2,86.4%,47.8,48.2,56.3,98.5,70.2,–
C=CCn1c(-c2nc3ccc(C(=C(C#N)C#N)c4ccccc4)cc3[nH]2)cc2cc(Br)ccc21,–,–,59.5,42.2,–,60.2,51.7,59.2,65.3,72.4,23.7,84.1,58.3,–,62.9,43.1,65.3,70.9,–,46.9
CC(=O)c1ccc(Nc2nc(SCC(C)C)nc(-c3ccccc3)c2C#N)cc1,55.5,94.9,25.9,105,44.6%,87.3,101,53.9,119,107,95.4,94.9,73.5,-1.29% (active),72,17,63.9,105,103,–
CCC(CC)N1C(=O)/C(=c2\sc3n(c2=O)NC2C(N=3)N(CC)C(=O)N2CC)c2ccccc21 (centres undefined),79.1,80.6,73.2,27.5,120%,62.7,57.6,72.7,–,52,26,65.2,53.2,–,63.4,20.3,25.2,86.1,–,–
COc1ccc(-c2nc3ccc(-c4nnc(SCC(=O)Nc5ccc(C(=O)/C=C/c6ccc(Cl)cc6)cc5)o4)cc3[nH]2)cc1,94.1,100,99.5,104,95%,95.3,105,99.1,117,104,93.9,96.1,94.8,98.2%,94.9,95.9,87.1,107,105,–
